Screening data: PubChem, National Center for Advancing Translational Sciences (NCATS)
An excerpt weighted towards active compounds, which were near 6.5% of everything screened.
Giardia killer = Giardia lamblia killing; activity change, % at 7.66 µM, hits read low; Giardia lamblia trophozoite viability; actives 0.15% (n = 340,000); in the data active = activity change below about -80%; inconclusive = between about -30% and that limit;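 also: parasites exposed to compound for two days anaerobically before the ATP read; % is scaled to controls: 0 for no effect and ±100 for the full control effect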
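Compounds were tested on trophozoites seeded at 100 cells/well and held 48 hrs at 37 deg C anaerobically. An ATP-based luminescent kit measured the remaining live cells.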
HepG2 viability = counter-screen for TGF-b inhibitors: cytotoxicity in HepG2 cells; HepG2 CAGA-GFP viability, ATP luminescence, 18 h; Potency, µM (titrated, usually from 46.1 µM), for inactives: at the top dose activity change, negative = cytotoxicity, most hits filed as cytotoxic; actives 0.76% (n = 410,000); also: potency is read from the fitted curve at half-maximal effect
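CellTiter-Glo luminescence gave cytotoxicity after 18 hours at 37 degrees C. The cells were HepG2 CAGA-GFP in 1% FBS DMEM, stimulated with 500 pg/mL TGF-beta after compound addition. %Activity was normalised to no-cell wells (complete cell-killing) and DMSO (no toxicity), and curves were fitted and classified.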
HT1080-NT tox = kills 2HG-producing HT-1080-NT fibrosarcoma cells; HT-1080-NT fibrosarcoma viability, CellTiter-Glo ATP luminescence, 48 h; Potency, µM (titrated, usually from 46.1 µM), inactives show at the top dose activity, negative = less viability, actives largely listed as cytotoxic; actives 1.6% (n = 360,000);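 also: NT is the 2HG producing partner of a matched IDH1 knockdown line; potency is read from the fitted curve at half-maximal effect; 0% = DMSO-treated cells and -100% = media-only wells without cells; nearly all actives have a fitted effect of over 55% in size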
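Compounds were tested in concentration-response format on HT-1080-NT cells for 48 hours at 37 degrees C. Cell viability came from CellTiter-Glo luminescence; curves were classified by r2, response magnitude and activity.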
IL1B secr inh = inflammasome signaling inhibition, IL-1 beta readout | THP-1 LPS/ATP IL-1B secretion, AlphaLISA, 16 h; active compounds read low | activity change, % at 57.5 µM | actives 4.7% (n = 360,000) | AID 743279; in the data active = activity change below about -50%; inconclusive = mostly about -30% to -49%; also: % is scaled to controls: 0 for no effect and ±100 for the full control effect
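THP-1 cells pretreated 1 hr with compounds (up to 57.5 uM final), then stimulated with LPS (250 ng/mL final) plus ATP (1.25 mM final); secreted IL-1B measured by AlphaLISA after 16 hr, decreased signal indicating inhibition.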
HT1080 IDH1KD tx = kills HT-1080 cells with IDH1 knockdown; AID 686971; HT-1080 IDH1 knockdown viability, ATP luminescence, 48 h; actives 2% (n = 360,000); Potency, µM (series often up to 46.1 µM), without a hit: at the highest dose activity, negative = toxicity, usual class: cytotoxic;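 also: potency is read from the fitted curve at half-maximal effect; 0% = DMSO wells and -100% = cell-free medium wells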
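After a 2 h attachment period, IDH1KD HT-1080 cells took pin-transferred compound for 48 h at 37 °C; ATP-based luminescence after 10 min room-temperature reagent incubation reported viability.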
TGFb inhibitor = blocks TGF-b signaling | HepG2 CAGA-GFP TGF-b/SMAD3 reporter, GFP fluorescence, 18 h; TGF-beta stimulated, 500 pg/mL final | Potency, µM (highest dose often 46.1 µM), for the others: at the top dose activity, negative = inhibition, actives largely listed as inhibitors | actives 1.2% (n = 410,000); also: potency is read from the fitted curve at half-maximal effect; % is scaled to controls: 0 for no effect and ±100 for the full control effect; nearly all actives have a fitted effect of over 65% in size
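Inhibition was scored as loss of TGF-beta-induced (500 pg/mL final, 18 hours, 37 degrees C) GFP in HEPG2 cells carrying a CAGA-GFP reporter, in DMEM with 1% FBS. Well GFP was summed per cell; Activity was normalised to unstimulated and stimulated DMSO wells, then concentration-response fitting.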
An asterisk follows results filed as active; [ ] = remark or other dose. Unless noted, calls follow the shape of the dose curve; as a rule, active = well fitted curve in the direction sought with a large enough effect; inconclusive = small, poorly fitted or top-dose-only effect, or another doubt; inactive = no such curve, though single readings can be large; an effect the other way counts as inactive or inconclusive.

For Nc1nonc1-n1nnc(C(=O)N/N=C/C=C/c2ccccc2)c1CSC1=NCCS1 the results were Giardia killer -17, HepG2 viability 14%, HT1080-NT tox inconclusive, IL1B secr inh -90*, HT1080 IDH1KD tx inconclusive and TGFb inhibitor inconclusive.
Screening COc1ccc(NC(=O)C2Cc3c(-c4cccc(C(N)=O)c4)ccnc3O2)cn1 (stereo not given) returned HepG2 viability 1%, HT1080-NT tox inconclusive, IL1B secr inh 3, HT1080 IDH1KD tx 21µM* and TGFb inhibitor 8%.
O=C1NC[C@H](Cc2ccccc2)N(C[C@@H]2CCCN2C[C@H](Cc2ccc(O)cc2)N2C[C@H](Cc3ccccc3)N(CC3CCCCCC3)C(=O)C2=O)C1=O was read as HT1080-NT tox inconclusive, IL1B secr inh -83* and HT1080 IDH1KD tx inconclusive.
`O=S(=O)(Nc1ccc(F)c(C(F)(F)F)c1)c1ccc(N2CCCCS2(=O)=O)cc1` gave HepG2 viability -25% and TGFb inhibitor 10µM*.
Screening COCCCn1c(=O)c2sccc2n(Cc2ccccc2)c1=O returned Giardia killer 3, HepG2 viability -10%, HT1080-NT tox -2%, IL1B secr inh -2, HT1080 IDH1KD tx -8% and TGFb inhibitor -5%.
For CCO[C@H]1OC(C(=O)N2CCOCC2)=C[C@@H](c2cn(C(C)=O)c3ccccc23)[C@@H]1CCCO the results were Giardia killer 11, HepG2 viability 7%, HT1080-NT tox -5%, IL1B secr inh 9, HT1080 IDH1KD tx 7% and TGFb inhibitor -2%.
For Oc1c(C2=NCCNC(C(F)(F)F)=C2)ccc2ccccc12 the results were Giardia killer -27, HepG2 viability -13%, HT1080-NT tox inconclusive, IL1B secr inh -109*, HT1080 IDH1KD tx inconclusive and TGFb inhibitor -29%.
`N#Cc1ccc(CSc2ccccn2)c(Cl)c1` gave Giardia killer -9, HepG2 viability -5%, HT1080-NT tox 12%, IL1B secr inh -4, HT1080 IDH1KD tx 16% and TGFb inhibitor -4%.
`CC(Oc1ccccc1)C(=O)Nc1nc(-c2ccncc2)cs1` (stereo not given) gave Giardia killer 9, HepG2 viability -17%, HT1080-NT tox -2%[9.24 µM], IL1B secr inh -14, HT1080 IDH1KD tx 2% and TGFb inhibitor 20%.
For COc1ccccc1NC(=O)c1cnc(SCC(=O)NCC2CCCO2)n(C)c1=O (stereo not given) the results were Giardia killer 8, HepG2 viability -29%, HT1080-NT tox -40%, IL1B secr inh -97*, HT1080 IDH1KD tx -23% and TGFb inhibitor inconclusive.
`CCN(CC)S(=O)(=O)c1ccc(N2CCCC2)c(NC(=O)C2=COCCO2)c1` gave Giardia killer 19, HepG2 viability 3%, HT1080-NT tox 11%, IL1B secr inh -1, HT1080 IDH1KD tx 5% and TGFb inhibitor 1%.
`CC(=O)Nc1ccc(S(=O)(=O)N(C)CC(=O)OCC(=O)NC(C)C23CC4CC(CC(C4)C2)C3)cc1` (stereo not given) gave Giardia killer -19, HepG2 viability -11%, HT1080-NT tox 0%, IL1B secr inh 0, HT1080 IDH1KD tx 2% and TGFb inhibitor -9%.
Screening O=C(c1ccccc1)c1cnc(-c2ccccc2)s1 returned Giardia killer 7, HepG2 viability -16%, HT1080-NT tox 23%, IL1B secr inh 0, HT1080 IDH1KD tx 10% and TGFb inhibitor 0%.
CC1CCN(c2ccc(C(=O)O)cc2N)CC1 was read as Giardia killer 22, HepG2 viability -8%, HT1080-NT tox 12%, IL1B secr inh 0, HT1080 IDH1KD tx 20% and TGFb inhibitor 20%.
Screening COCCn1c(C)cc(C2=NNC(=Nc3ccccc3)SC2)c1C returned Giardia killer -19, HepG2 viability -7%, HT1080-NT tox -4%, IL1B secr inh 4, HT1080 IDH1KD tx -2% and TGFb inhibitor -6%.
